Measurements: the supplement of paper PMC6555819

How the values were obtained:
Test in all cases: PBM binding z-score (relative to random genomic background probes); higher = stronger binding; sequences stand for … in GC…GCGATTGACAGCGTAGAATGAAGG
[1] = tested on: LXRa:RXRa (NR concentration 270 nM, RXRa partner concentration 90 nM)
Procedure, shortened: (§1)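 Binding buffer was PBS pH 7.4 with 2% milk, 0.02% Triton X-100, 1 mM DTT, 0.2 mg/mL BSA and 0.4 mg/ml salmon testes DNA. In it, ligand-free nuclear receptor dimers were incubated 1 h on custom Agilent 4×180K protein-binding microarrays carrying double-stranded probes. Antibodies against each partner (one per run) detected binding, and z-scores were calculated against random background probes after regression normalization of scanned fluorescence.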

[2] = tested on: LXRa homodimer (NR concentration 270 nM)
Procedure, shortened: as §1

[3] = tested on: LXRb homodimer (NR concentration 270 nM)
Procedure, shortened: as §1

[4] = tested on: PPARg:RXRa (NR concentration 180 nM, RXRa partner concentration 90 nM)
Procedure, shortened: as §1

[5] = tested on: PPARg:RXRa 270nM:90nM, anti-RXR (NR concentration 270 nM, RXRa partner concentration 90 nM)
Procedure, shortened: as §1

[6] = tested on: PPARg:RXRa 30nM:10nM, anti-RXR (NR concentration 30 nM, RXRa partner concentration 10 nM)
Procedure, shortened: as §1

[7] = tested on: PPARg:RXRa 90nM:30nM, anti-RXR (NR concentration 90 nM, RXRa partner concentration 30 nM)
Procedure, shortened: as §1

[8] = tested on: PPARg:RXRa DBDmut IVT, anti-RXR (DBD mutation: RXRa K156A/R161A, NR concentration 270 nM, RXRa partner concentration 90 nM)
Procedure, shortened: as §1

Sequence | PBM binding z-score [1] | PBM binding z-score [2] | PBM binding z-score [3] | PBM binding z-score [4] | PBM binding z-score [5] | PBM binding z-score [6] | PBM binding z-score [7] | PBM binding z-score [8]
CAAACCAGGTCAAGAGGTCAAAGTCCGCTTCCCG | 6.66 | 6.64 | 1.8 | 8.56 | 7.51 | 5.51 | 7.2 | 5.93
TCTGCTAGGTCAACGATGGTCAGTTAATCTGCTA | 2.65 | -0.279 | 0.325 | 2.14 | 2.8 | 1.79 | 2.47 | 4.02
CGTCAAAGTTCAAGGTCACGTAACAGAAAGCAGC | – | 5.71 | 2.05 | 6.83 | 6.7 | 3.83 | 5.84 | 2.03
TCTCGGAGGTCACGAAAGGTCAGAGCTCGACATC | – | 6.78 | 2.06 | 8.27 | 7.76 | 5.31 | 7.09 | 4.43
TATACAGGGTCAAAGGTCAGAGTACGAATGTCGA | – | 4.72 | 3.86 | – | 9.79 | 9.88 | 10.9 | 3.73
ATCGAAAGGTCAAGGTGAGTATAGAGAAAGGGAA | – | 2.78 | 3.58 | 8.08 | 7.77 | 5.24 | 7.07 | 3.34
TATACGGGGTCAAAGGCCAGAGTACGAATGTCGA | – | 4.73 | 5.42 | – | 9.09 | 7.56 | 9.05 | 4.38
CGTCCAAGGTCAAAGGTCATTGAAGAGATGACGG | – | 6.32 | 3.11 | – | 10 | 9.22 | 11.6 | 4.6
GCTTACAGGTCAAAGGTTATAGCATGAATAGAAT | – | 2.63 | 1.4 | 11.5 | 9.51 | 8.9 | 10.5 | 5.27
CGTTCAAGGTCAAAGGTCAGTGAAGAGATGACGG | – | 4.39 | 2.52 | – | 9.86 | 11.2 | 11.5 | 5.39
CAAAATAGGTCACAGAGGTCAAAGTCCGTGCGTA | – | 7.45 | 2.61 | 9.92 | 8.39 | 6.56 | 8.55 | 7.62
CGTCAAAGGTCAACTAAGGTAACGTAAAGCACGC | – | 3.42 | 4.64 | 9.18 | 8.77 | 6.39 | 8.42 | 5.01
ATCGAAAGGTCAAAGGTGAGTATACCCACCCGAA | – | 4.82 | 4.53 | – | 8.89 | 6.69 | 8.79 | 4.23
TGTCAAAGTTCAAAGGTCACGTAAGTATCCACAC | – | 7.63 | 3.24 | – | 9.52 | 7.66 | 10.2 | 1.46
CGTCAAAGGTCAATGCTAGGTCAGTGAAAGCATT | – | 4.73 | 3.46 | 8.14 | 8.21 | 5.21 | 7.67 | 4.79
CCTTAGGGGTCACTCCAGGTTATAGCATCGGAGT | – | 3.9 | 1.26 | 7.77 | 7.74 | 4.31 | 6.51 | 3.7
CCTTAGGGGTCACGAGGTTATAGCACGACGAGCG | – | 1.59 | 0.631 | – | 9.08 | 6.93 | 8.31 | 5.82
CTACCAAGGTCAACAAGGTCGTTGATTACTATTC | – | 3.79 | 1.23 | 5.57 | 6.01 | 2.68 | 4.51 | 4.52
CAAACGAGGTCAAGGTCAAAGTCGGTTTGTGCCA | – | 4.79 | 2.41 | 9.01 | 7.98 | 5.75 | 7.37 | 6.4
ACTCGGAGGTCAAAGGTCAGAGCTACGCCAGTGA | – | 5.1 | 2.98 | – | 9.47 | 9.38 | 10.2 | 4.46
AGTCAAAGGTCATCTAGGTAACGTAAGATATGCT | – | 4.61 | 5.04 | – | 8.23 | 6.82 | 8.3 | 4.12

Sequence | PBM binding z-score [1] | PBM binding z-score [2] | PBM binding z-score [3] | PBM binding z-score [4] | PBM binding z-score [5] | PBM binding z-score [6] | PBM binding z-score [7] | PBM binding z-score [8]
CGTCAAAGGTCAAGGTAACGTAACAGAAAGCAGC | – | 2.47 | 2.82 | 9.12 | 8.51 | 6.2 | 8.31 | 4.8
CAAACAAGGTCACGAAAGGTCAAAGTCGAATGAC | – | 8.69 | 3.83 | 9.38 | 8.37 | 5.8 | 7.95 | 5.71
ATCGAAAGGTCATGAGGTGAGTATACAGAAAGGC | – | 4.02 | 2.52 | 9.07 | 7.95 | 5.41 | 7.18 | 4.25
CTCGAAAGGTCATGCTCAGGTGAGTATACCAAAC | – | 3.89 | 2.44 | 7.63 | 8.05 | 4.38 | 6.89 | 4.16
TGTCAAAGGTCAAAGGTAACGTAAGTATCCACAC | – | 4.19 | 4.32 | – | 9.9 | 8.47 | 10.5 | 4.01
CAAACGAGGTCACAGAGGTCAAAGTCCGTGCGTA | – | 8.64 | 3.01 | 9.94 | 8.76 | 6.47 | 8.53 | 6.82
TTACCAAGGTCAAAGGTCGTTGATGCACGCCTTG | – | 4.68 | 1.83 | – | 8.91 | 8.91 | 10.4 | 4.35
AATACGGGGTCATCGTAGGCCAGAGTACGCACAG | – | 4.62 | 2.94 | 9.53 | 8.49 | 6.12 | 7.88 | 4.48
CAAAATAGGTCAAAGGTCAAAGTCGAGCCAACCA | – | 6.17 | 3.52 | 13.7 | 11.5 | 12.6 | 13.3 | 8.15
TCTAGTAGGTCAAAGGTCACACACTCGAAATGCG | – | 5.52 | 2.6 | – | 11.6 | 13 | 14.2 | 8.19
CGTCAAAGGTCAAGGTCAGTGAAAGAGACTCGAA | – | 3.09 | 3.05 | – | 8.78 | 6.2 | 8.38 | 4.74
CCTCGGAGGTCAACAGGAGGTCAGAGCTGCCAGA | – | 4.43 | 1.49 | 6.66 | 6.55 | 2.94 | 5.21 | 3.21
GCTTACGGGTCAAAGGTCATAGCATGAATAGAAT | – | 4.02 | 1.77 | – | 10.4 | 12.9 | 12.5 | 5.72
CAAACGAGGTCAAGAGGTCAAAGTCCGCTTCCCG | – | 7.48 | 2.92 | 9.67 | 7.84 | 5.59 | 7.61 | 6.04
CGTACAAGGTCAAAGGTCAGTGAAGAGATGACGG | – | 3.43 | 2.4 | – | 10.1 | 11.2 | 11.9 | 5.32
CGTCAAAGGTCATAGGAGGTCAGTGAAGACAGAT | – | 6.84 | 3.02 | 8.97 | 8.33 | 5.97 | 7.99 | 4.36
CGTCAAAGGTCAAAGGTCAGTGAAGAGATGACGG | – | 5.49 | 4.46 | 11.4 | 9.58 | 9.03 | 10.4 | 5.34
ACTTAGGGGTCAACGAGGTTATAGCACGCGTATA | – | 2.91 | 2.35 | 9.33 | 8.62 | 6.08 | 8.5 | 5.4
ATCGAAAGGTCAACGAGGTGAGTATACACCGTTT | – | 4.35 | 3.41 | 8.38 | 7.87 | 5.13 | 7.2 | 3.84
CAAACGAGGTCACCGGAAGGTCAAAGTCCGCATG | – | 6.35 | 2.17 | 9.26 | 8.2 | 5.78 | 7.55 | 6.23
CAAACGAGGTCAAAGGTCAAAGTCGAGCCAACCA | – | 7.06 | 4.76 | 13.9 | 11.2 | 13.8 | 13.8 | 7.13
